Compound activity deposited in PubChem BioAssay by National Center for Advancing Translational Sciences (NCATS).
Mito fusion act = qHTS Assay for Small Molecule Inhibitors of Mitochondrial Division or Activators of Mitochondrial Fusion | S. cerevisiae fusion-defective mutant growth rescue, CellTiterGlo 48 h | Potency, µM (top dose mostly 46.1 µM), most hits filed as activators | actives 0.23% (n = 320,000); note: nearly all actives have a fitted effect of over 45% in size
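Temperature-sensitive fusion-defective S. cerevisiae (e.g. fzo1-1, mgm1-5) were grown with compound in YPEG medium (3% ethanol, 3% glycerol) for 48 hours at 37C. Growth rescue was measured as viability by CellTiterGlo luminescence after 10 minutes at ambient.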
FUS yeast rescue = qHTS for Suppressors of FUS Proteinopathy: Primary screen using FUS-linked yeast assay | S. cerevisiae FUS-expressing, growth rescue, OD600, 24 h | Potency, µM (series often up to 76.6 µM), hits mostly activators | actives 0.24% (n = 390,000); note: nearly all actives have a fitted effect of over 55% in size
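S. cerevisiae expressing FUS from galactose induction served as the toxicity model. Growth after 24hr at 30C, read as absorbance at 600 nm, indicates suppression of toxicity; compounds dosed at several concentrations.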
TDP-43 yeast inh = qHTS of TDP-43 Inhibitors. TDP-43 expressing yeast growth rescue, BacTiter-Glo, 24 h. Potency, µM (top dose mostly 46.1 µM), usual class: activators. actives 1.8% (n = 410,000). AID 652104, 2013; note: nearly all actives have a fitted effect of over 50% in size
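Galactose-induced TDP-43 yeast, OD600=0.02, compound pinned; 24 hr, 30 deg C; BacTiter-Glo luminescence for growth. Inhibitors of TDP-43 toxicity read as activators.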
aSyn yeast inh = qHTS of alpha-syn Inhibitors. actives 0.14% (n = 370,000). AID 652106, 2013. Potency, µM (titrated, usually from 46.1 µM), hits mostly activators. Yeast expressing alpha-synuclein, growth rescue, BacTiter-Glo, 24 h; note: nearly all actives have a fitted effect of over 65% in size
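Screening used galactose-induced yeast with toxic alpha-synuclein levels, exposed to compound for 24 hr at 30 deg C. Cell growth, read with BacTiter-Glo luminescence, gave the measured signal.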
Abeta yeast res = qHTS for compounds that reverse cellular toxicity of Amyloid beta (A-beta) peptide in yeast: Primary Screen; actives 0.063% (n = 410,000); Potency, µM (titrated, usually from 46.1 µM), hits mostly activators; yeast expressing A-beta42, growth rescue, OD600, 48 h; response scale: 0% DMSO, 100% iron-clioquinol control; note: nearly all actives have a fitted effect of over 55% in size
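Growth rescue measured by 600 nm absorbance after 48 h yeast culture at 30 C with compound. Values normalized between DMSO and an equimolar ferric chloride plus clioquinol control.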
Hits are given with their value; ! = repeats disagree. Hits are enriched below; roughly 2.2% of the tested compounds scored in any of these assays. Calls come from the whole dose curve; as a rule, active = well fitted curve in the direction sought with a large enough effect; inconclusive = small, poorly fitted or top-dose-only effect, or another doubt; inactive = no such curve, though single readings can be large; an effect the other way counts as inactive or inconclusive.

Screening CCOC(=O)Cc1ccc(NC(=O)N2CC(CC)Oc3ccccc32)cc1 (stereo not drawn) returned FUS yeast rescue inactive, TDP-43 yeast inh inactive and Abeta yeast res inactive.
`Cc1c(C(=O)NCc2ccccc2Cl)sc2nc3n(c(=O)c12)CCCCC3` gave FUS yeast rescue inconclusive, TDP-43 yeast inh 35µM and Abeta yeast res inactive.
O=C(Nc1cccc(C(F)(F)F)c1)c1cccc(C(=O)Nc2cccc(C(F)(F)F)c2)c1 was read as FUS yeast rescue inactive, TDP-43 yeast inh inactive and Abeta yeast res inactive.
Screening O=C(Nc1nccs1)c1cc(-c2ccccc2)nc2ccccc12 returned Mito fusion act inconclusive, FUS yeast rescue inactive, TDP-43 yeast inh 14µM, aSyn yeast inh inactive and Abeta yeast res inactive.
`COC(=O)c1cc(-c2cccc(OC(F)(F)F)c2)c(=O)n2c1CCC2` gave FUS yeast rescue inactive.
COc1ccc(N2CCN(C(=O)c3cc(N4C(=O)C5C6CCC(C6)C5C4=O)ccc3Cl)CC2)cc1 (stereo not drawn) was read as Mito fusion act inactive, TDP-43 yeast inh inactive, aSyn yeast inh inactive and Abeta yeast res inactive.
For O=C(c1ccccc1)N1CC[C@H]2[C@H](CCCN2Cc2ccccc2)C1 the results were FUS yeast rescue inactive.
Screening COc1ccc(OC)c(C2=NS(=O)(=O)N(C)C(C(=O)Nc3ccc(F)cc3F)=C2)c1 returned Mito fusion act inactive, FUS yeast rescue inactive, TDP-43 yeast inh 35µM!, aSyn yeast inh inactive and Abeta yeast res inactive.
For CC(C)CN1CN2Cc3cc(F)ccc3C2CS1(=O)=O (stereo not drawn) the results were FUS yeast rescue inactive.
O=C(/C=C\c1ccccc1OC(=O)c1ccccc1F)c1cc2ccccc2o1 was read as Mito fusion act inactive, FUS yeast rescue inactive, TDP-43 yeast inh 13µM, aSyn yeast inh inactive and Abeta yeast res inactive.
COc1ccc(-c2csc(Nc3cccc(C)n3)n2)cc1 was read as Mito fusion act inactive, FUS yeast rescue inactive, TDP-43 yeast inh 17.8µM, aSyn yeast inh inactive and Abeta yeast res inactive.
O=C(C1CCCN(S(=O)(=O)c2cccc3nonc23)C1)N1CCN(c2cccc(Cl)c2)CC1 (stereo not drawn) was read as Mito fusion act inactive, FUS yeast rescue inactive, TDP-43 yeast inh inactive, aSyn yeast inh inactive and Abeta yeast res inactive.
Screening CCOC(=O)C(=CNc1cccc(C)c1C)C(=O)OCC returned Mito fusion act inactive, FUS yeast rescue inactive, TDP-43 yeast inh inactive, aSyn yeast inh inactive and Abeta yeast res inactive.
`CCC1CCc2sc(C(=O)NNC(=O)c3ccncc3)cc2C1` (stereo not drawn) gave Mito fusion act inactive, FUS yeast rescue inconclusive, TDP-43 yeast inh inactive, aSyn yeast inh inactive and Abeta yeast res inactive.
`O=C(Nc1c(-c2ccc(F)cc2)nc2ncccn12)C1CC1` gave FUS yeast rescue inactive.
O=[N+]([O-])C1C(c2ccccc2)=NOC1c1ccccc1O (stereo not drawn) was read as Mito fusion act inactive, FUS yeast rescue inactive, TDP-43 yeast inh 18µM, aSyn yeast inh inactive and Abeta yeast res inactive.
Cc1ccc(CC(=O)Nc2nc3c(s2)CCCC3)cc1 was read as Mito fusion act inactive, FUS yeast rescue inactive, TDP-43 yeast inh 16µM, aSyn yeast inh inactive and Abeta yeast res inconclusive.
For O=C(C1CCCN(S(=O)(=O)c2cccc3nonc23)C1)N1CCN(c2ccccc2Cl)CC1 (stereo not drawn) the results were Mito fusion act inconclusive, FUS yeast rescue inactive, TDP-43 yeast inh 35µM, aSyn yeast inh inactive and Abeta yeast res inactive.
O=C(Nc1nc2ccccc2s1)C1CCCN1S(=O)(=O)c1ccc(Cl)cc1 (stereo not drawn) was read as Mito fusion act inconclusive, FUS yeast rescue inconclusive, TDP-43 yeast inh 18µM, aSyn yeast inh inactive and Abeta yeast res inactive.
O=C(COC(=O)/C=C/c1ccco1)NCc1ccc(Cl)cc1 was read as Mito fusion act inactive, FUS yeast rescue inactive, TDP-43 yeast inh 10µM, aSyn yeast inh inactive and Abeta yeast res inactive.
CC(C)C[C@@H]1COc2cc(Br)ccc2S(=O)(=O)N1Cc1cn(Cc2ccc(Br)cc2)nn1 was read as FUS yeast rescue inactive.
`c1ccc(Nc2nc(-c3cccs3)cs2)nc1` gave Mito fusion act inactive, FUS yeast rescue inactive, TDP-43 yeast inh 35.5µM, aSyn yeast inh inactive and Abeta yeast res inactive.
`CCCCCCCCN1C(=O)[C@@H](CC(=O)N2CCOCC2)C[C@@]2(C(=O)OC)C1=C[C@H](C(C)C)O[C@@H]2C1CC1` gave FUS yeast rescue 8.9µM.
Screening O=C(NCc1ccc(F)cc1)c1ccc(CSCc2cccc(Cl)c2)o1 returned FUS yeast rescue inconclusive, TDP-43 yeast inh 22µM and Abeta yeast res inactive.
For CC1(C(=O)NCC2CCCCC2)CCN1C(=O)Cc1ccc(-c2ccccc2)cc1 (stereo not drawn) the results were FUS yeast rescue inconclusive, TDP-43 yeast inh 20µM, aSyn yeast inh inactive and Abeta yeast res inactive.
`Cc1ccc(CN(Cc2cccn2-c2nnc(N3CCCC3=O)s2)C(=O)Nc2ccccc2Cl)cc1` gave FUS yeast rescue 35.5µM, TDP-43 yeast inh inactive and Abeta yeast res inactive.
For COc1cccc(C2C=C(c3ccccc3)Nc3c(C(=O)Nc4ccccc4)cnn32)c1OC (stereo not drawn) the results were FUS yeast rescue inactive, TDP-43 yeast inh inactive and Abeta yeast res inactive.
For CC1CCCCN1S(=O)(=O)c1cc2c3c(c1)CC(=O)N3CCC2 (stereo not drawn) the results were FUS yeast rescue inconclusive, TDP-43 yeast inh inactive and Abeta yeast res inactive.
Screening CC(C)(C)c1ccc(S(=O)(=O)N2CCC(Oc3ccc(-n4cnnn4)cc3)CC2)cc1 returned FUS yeast rescue inactive, TDP-43 yeast inh inactive and Abeta yeast res inactive.
For Fc1ccc(-c2ccnc3nc(N4CCOCC4)nn23)cc1 the results were Mito fusion act inactive, FUS yeast rescue inactive, TDP-43 yeast inh inactive, aSyn yeast inh inactive and Abeta yeast res inactive.
Screening COc1cccc(NC(=O)NCc2ccccn2)c1 returned Mito fusion act inactive, FUS yeast rescue inactive, TDP-43 yeast inh inactive, aSyn yeast inh inactive and Abeta yeast res inactive.
`Cc1nc(SCC(N)=O)[nH]c(=O)c1C` gave FUS yeast rescue inactive.
Screening CN(CCCN(Cc1ccc(Cl)cc1)c1ccc(Br)cn1)C(=S)NCCCc1cnc[nH]1 returned aSyn yeast inh inactive.
For CCOC(=O)c1[nH]c2c(c1Cc1ccccc1)C(=O)CC(c1ccccc1)C2 (stereo not drawn) the results were FUS yeast rescue inactive, TDP-43 yeast inh 12.6µM and Abeta yeast res inactive.
Screening COc1ccc2oc(-c3ccccc3)c(C(N)=O)c2c1 returned Mito fusion act inactive, FUS yeast rescue inactive, TDP-43 yeast inh 13µM, aSyn yeast inh inactive and Abeta yeast res inactive.
